# Assay results taken from PubChem BioAssay AID602452 (National Center for Advancing Translational Sciences (NCATS), 2012).
# The source made the active and inactive calls. How the calls were made is not given here.
# Experiment: qHTS Assay for Inhibitors of Influenza NS1 Protein Function: SAR Using NS1 and pYES strains
# Settings: yeast NS1-expressing strain growth, OD at 60 h; stronger effect = higher value
# Excerpt: Influenza is a world-wide public health problem and emerging forms of the virus have the potential to cause a pandemic of equal or greater magnitude to the outbreaks recorded in 1918, 1957 or 1968. Vaccine development is proceeding and there also exist two classes of anti-influenza compounds. However these therapeutic modalities are neither fully effective nor widely enough available to fulfill global needs. In addition their potential usefulness against newly emergent strains is not known. Efforts are needed to develop novel agents against influenza virus, including broad-spectrum agents. Identification of small molecules that inhibit NS1 function either directly or by interfering with specific cellular pathways may be a key to increasing our defense against the virus.
# We have miniaturized and optimized a cell based assay in which NS1 from influenza A is expressed in the budding yeast S. cerevisiae. NS1 is a multi-functional protein that counters the host innate immune response and facilitates viral versus cellular gene expression. Expression of NS1 causes a pronounced slow growth phenotype in yeast due to its intrinsic molecular activities. Small molecules that suppress the slow growth phenotype can be identified by a straightforward growth recovery assay using optical density (OD) as the measurement. The same yeast strain not expressing NS1 was used as positive control in the yeast growth recovery assay.
# Hits resulting from the primary screen and other follow-up screens, were tested using the same yeast strain that was used in the primary assay (NS1) but as control, were compared to a strain that lacks NS1 (pYES).
# NIH Chemical Genomics Center [NCGC]
# NIH Molecular Libraries Probe Centers Network [MLPCN]
# Assay Submitter (PI): Daniel Engel, University of Virgina
# Strain 9526-6-2 (MATa his3Delta1 leu2Delta0 lys2Delta0 ura3Delta0 pdr1::KanMX4 pdr3::KanMX4) was a gift from Dan Burke. It was derived by tetrad dissection from two parent strains that had been modified by one step gene replacements. The pdr1::KanMX4 was constructed in BY4741 (MATa his3Delta1 leu2Delta0 met15Delta0 ura3Delta0) and the pdr3::KanMX4 was constructed in BY4742 (MATalpha his3Delta1 leu2Delta0 met15Delta0 ura3Delta0). PCR-mediated one-step gene replacements, matings and tetrad dissections were performed as described previously.[i] The strain 9526-6-2/pYES-NS1 was generated by transformation of 9526-6-2 with the plasmid pYES-NS1 and maintained on synthetic complete medium (SC) lacking uracil. For growth experiments and library screening, a single transformed colony was grown overnight, and the cell number was determined by using a Coulter counter (Beckman Coulter Corp.). The cells were diluted to 5 x 10^5 cells/mL in SC lacking uracil and containing raffinose and 2% galactose. A portion of this culture was added to preplated test compounds such that the final dimethyl sulfoxide (DMSO) concentration was 1%. Optical density readings at 600 nm (OD600) were taken using a Thermomax microplate reader (Molecular Devices).
row,SMILES,OD (growth)
1,COc1cc(-c2ccnc3c2c(C)nn3-c2cccc(C(F)(F)F)c2)ccc1O,0.366 (active)
2,Cc1ccc(-n2nc(C)c3c(-c4ccc(O)c(O)c4)c(C#N)c(N)nc32)cc1C,0.515 (active)
3,COc1cc(-c2c(C#N)c(N)nc3c2c(C)nn3-c2ccc(F)cc2)ccc1O,0.396 (active)
4,COc1cc(-c2ccnc3c2c(C)nn3-c2ccc(C(F)(F)F)cc2)ccc1O,0.46 (active)
5,Cc1nn(-c2ccc(Cl)cc2)c2nc(N)c(C#N)c(-c3ccc(O)c(O)c3)c12,0.384 (active)

# Same assay, conditions: yeast NS1-expressing strain growth, OD at 60 h; measured here: pYES control strain growth; stronger effect = higher value
row,SMILES,OD (growth)
1,COc1cc(-c2ccnc3c2c(C)nn3-c2cccc(C(F)(F)F)c2)ccc1O,0.551
2,Cc1ccc(-n2nc(C)c3c(-c4ccc(O)c(O)c4)c(C#N)c(N)nc32)cc1C,0.536
3,COc1cc(-c2c(C#N)c(N)nc3c2c(C)nn3-c2ccc(F)cc2)ccc1O,0.591
4,COc1cc(-c2ccnc3c2c(C)nn3-c2ccc(C(F)(F)F)cc2)ccc1O,0.56
5,Cc1nn(-c2ccc(Cl)cc2)c2nc(N)c(C#N)c(-c3ccc(O)c(O)c3)c12,0.572
